# Experimental data from PubChem BioAssay (NCATS).
# Results filed as inconclusive are left out. Values without a mark were called inactive. Active and inactive are the calls of the source. The call rests on the fitted dose curve; in most records, active means well fitted curve in the direction sought with a large enough effect; inconclusive means small, poorly fitted or top-dose-only effect, or another doubt; inactive means no such curve, though single readings can be large; an effect the other way counts as inactive or inconclusive.
# Biological target: Rap guanine nucleotide exchange factor 4 (Homo sapiens) (UniProt Q8WZA2)
# Sequence (Q8WZA2 whole entry, looked up): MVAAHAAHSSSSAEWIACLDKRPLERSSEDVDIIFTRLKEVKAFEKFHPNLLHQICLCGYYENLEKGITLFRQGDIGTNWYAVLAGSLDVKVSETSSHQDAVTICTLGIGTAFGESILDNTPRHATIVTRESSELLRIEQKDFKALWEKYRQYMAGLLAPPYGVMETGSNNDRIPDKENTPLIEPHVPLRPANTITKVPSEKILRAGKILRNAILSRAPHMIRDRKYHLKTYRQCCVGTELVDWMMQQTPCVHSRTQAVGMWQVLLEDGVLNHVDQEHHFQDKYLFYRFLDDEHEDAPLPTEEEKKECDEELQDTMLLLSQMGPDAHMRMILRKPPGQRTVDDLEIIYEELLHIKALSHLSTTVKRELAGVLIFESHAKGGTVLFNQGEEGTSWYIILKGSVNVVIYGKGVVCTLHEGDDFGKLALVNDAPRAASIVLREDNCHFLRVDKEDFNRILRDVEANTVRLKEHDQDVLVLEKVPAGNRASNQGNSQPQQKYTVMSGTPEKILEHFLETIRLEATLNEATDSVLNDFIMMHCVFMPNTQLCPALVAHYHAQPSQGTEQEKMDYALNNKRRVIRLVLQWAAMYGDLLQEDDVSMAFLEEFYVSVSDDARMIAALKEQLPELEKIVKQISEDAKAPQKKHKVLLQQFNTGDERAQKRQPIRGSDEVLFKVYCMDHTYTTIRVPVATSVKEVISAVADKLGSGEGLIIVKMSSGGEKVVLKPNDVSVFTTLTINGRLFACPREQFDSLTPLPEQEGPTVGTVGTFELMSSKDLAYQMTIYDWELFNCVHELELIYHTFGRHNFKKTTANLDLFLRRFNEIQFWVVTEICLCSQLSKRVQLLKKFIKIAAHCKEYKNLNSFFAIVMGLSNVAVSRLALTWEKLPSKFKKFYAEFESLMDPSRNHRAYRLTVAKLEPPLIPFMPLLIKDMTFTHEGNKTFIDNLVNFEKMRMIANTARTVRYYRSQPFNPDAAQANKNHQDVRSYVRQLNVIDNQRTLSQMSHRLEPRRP
# Experiment: Confirmatory qHTS for antagonist of cAMP-regulated guanine nucleotide exchange factor 4 (EPAC2) (AID 1645885); further: nearly all actives have a fitted effect of over 25% in size; on activity change, negative = inhibition: on the % scale 0 is the no-effect control and ±100 the full control effect
# Settings: EPAC2 Rap1B-BODIPY-GDP exchange fluorescence, biochemical; series mostly up to 12.7 µM; activity change, negative = inhibition: at the top concentration
SMILES,"activity change, negative = inhibition",outcome
CN(C)C(CNC(=O)c1cc(-c2ccco2)nc2ccccc12)c1ccccc1 (stereo unspecified),-6.71%,
COc1ccc(OCCC(=O)OCC(=O)Nc2ccc(S(=O)(=O)N3CCOCC3)cc2)cc1,-5.96%,
COC(=O)[C@H](Cc1ccccc1)NC(=O)c1ccc2ccccc2n1,-25.2%,
CCN(CC)CC#CC(OC)(c1ccccc1)c1ccccc1,60.2% [at 114 µM],
CN(CC(=O)Nc1ccc(Cl)c(C(F)(F)F)c1)CC(=O)NC1CCCCC1,,inactive
Cc1ccc(N=C2NC(=O)/C(=C/C=C/c3ccco3)S2)cc1,,inactive; activator; fitted 1.0691 uM

# Biological target: Rap guanine nucleotide exchange factor 3 (Homo sapiens) (UniProt O95398)
# Sequence (O95398 whole entry, looked up): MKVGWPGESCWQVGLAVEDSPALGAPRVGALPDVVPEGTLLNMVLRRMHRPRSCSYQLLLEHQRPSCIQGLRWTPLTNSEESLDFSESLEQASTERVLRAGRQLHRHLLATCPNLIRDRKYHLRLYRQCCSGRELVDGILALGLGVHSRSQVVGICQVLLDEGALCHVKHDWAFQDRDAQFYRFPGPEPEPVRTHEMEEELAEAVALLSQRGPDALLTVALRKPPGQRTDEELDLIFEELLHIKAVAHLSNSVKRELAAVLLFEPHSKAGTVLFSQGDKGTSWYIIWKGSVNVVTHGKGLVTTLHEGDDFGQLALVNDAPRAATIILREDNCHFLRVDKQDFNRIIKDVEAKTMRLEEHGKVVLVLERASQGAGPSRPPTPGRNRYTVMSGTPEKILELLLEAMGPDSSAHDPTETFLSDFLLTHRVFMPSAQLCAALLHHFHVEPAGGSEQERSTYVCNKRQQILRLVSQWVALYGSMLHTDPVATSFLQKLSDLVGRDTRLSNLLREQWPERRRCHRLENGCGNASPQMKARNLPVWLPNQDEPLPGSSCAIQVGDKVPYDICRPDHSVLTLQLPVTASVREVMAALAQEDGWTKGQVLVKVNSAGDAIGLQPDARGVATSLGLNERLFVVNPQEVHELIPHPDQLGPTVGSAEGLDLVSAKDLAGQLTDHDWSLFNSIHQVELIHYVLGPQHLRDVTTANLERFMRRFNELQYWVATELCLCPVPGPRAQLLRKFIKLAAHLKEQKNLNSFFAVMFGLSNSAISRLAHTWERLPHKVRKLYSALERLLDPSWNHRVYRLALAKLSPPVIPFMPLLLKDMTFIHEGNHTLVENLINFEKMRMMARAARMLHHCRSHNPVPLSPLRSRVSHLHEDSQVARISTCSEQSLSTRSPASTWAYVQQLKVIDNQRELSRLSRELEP
# Experiment: Counterscreen qHTS for antagonist of cAMP-regulated guanine nucleotide exchange factor 3 (EPAC1) (AID 1645888);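 further: fluorescence loss as bound BODIPY-GDP is released from Rap1B; % of control where 0% means no effect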
# Settings: Rap1B-BODIPY-GDP nucleotide exchange, fluorescence; series mostly up to 154 µM; activity change, negative = inhibition: at the top concentration
# Summary of the method: (§1)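 Rap1B–BODIPY-GDP (250 nM) with 50 uM GDP; compounds pin-transferred to 9.74 nM–152 uM final (activator) or from 7.32 nM upwards (inhibitor). Fluorescence Ex/Em 480/540 nm read at 5 and 30 min, then after adding cAMP or buffer, at room temperature.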
row,SMILES,"activity change, negative = inhibition"
1,O=C(O)c1ccc(COc2ccccc2/C=C2/NC(=O)N(c3cccc(Cl)c3)C2=O)cc1,5.8%
2,Cc1cccc(N2CCCC2=Nc2ccc(Br)cc2C#N)c1,-16.5%
3,O=C1OC(c2ccccc2)(c2ccccc2)c2ccccc21,2.72% [at 30.8 µM]
4,CCCCN1C(=O)/C(=C/C=C2/CC(C)(C)CN2C)SC1=S,125%
5,C[n+]1ccc(/C=C/c2c[nH]c3ccccc23)cc1,174%
6,O=[N+]([O-])c1c(Nc2ccccn2)cc(Cl)c2nonc12,13%
7,COc1cc2c3nnc(-c4ccc(F)cc4)c-3cn(Cc3cccc(C)c3)c2cc1OC,49.7%
8,COc1cccc(Nc2nnc(-c3cc4ccc(O)cc4oc3=O)s2)c1,129%
9,CCOc1ccc(S(=O)(=O)Nc2cc(SCC(=O)O)c(O)c3ccccc23)cc1,23.7%
10,CN1CC=C2C(C#N)=C(N)C(C#N)(C#N)[C@H](c3cccc(Cl)c3)C2C1 (stereo partly specified),33.9%

# Biological target: Rap guanine nucleotide exchange factor 3 (Homo sapiens) (UniProt O95398)
# Experiment: Counterscreen qHTS for agonist of cAMP-regulated guanine nucleotide exchange factor 3 (EPAC1) (AID 1645889); further: nearly all actives have a fitted effect of over 40% in size; further: potency means the concentration at half of the fitted maximal effect; on activation: % of control where 0% means no effect
# Settings: EPAC1 Rap1B-BODIPY-GDP exchange, fluorescence; series mostly up to 154 µM; activation: at the top concentration
# Summary of the method: as §1
SMILES,activation [%],Potency
Cc1cccc(N2CCCC2=Nc2ccc(Br)cc2C#N)c1,6.4,
CC1CCN(C2(O)C(=O)Nc3ccc(Br)cc32)CC1 (stereo unspecified),-4.09,
C[n+]1ccc(/C=C/c2c[nH]c3ccccc23)cc1,,35.5 µM (active)
COc1cc2c3nnc(-c4ccc(F)cc4)c-3cn(Cc3cccc(C)c3)c2cc1OC,-83.4,
CCOc1ccc(S(=O)(=O)Nc2cc(SCC(=O)O)c(O)c3ccccc23)cc1,,56.2 µM (active)
